# IL1B secr inh = qHTS for Inhibitors of Inflammasome Signaling: IL-1-beta AlphaLISA Primary Screen. activity change, % at 57.5 µM. actives 4.7% (n = 360,000). AID 743279, 2014. THP-1 LPS/ATP IL-1B secretion, AlphaLISA, 16 h; hits give low values; in the data active = activity change below about -50%; inconclusive = mostly about -30% to -49%; also: % is scaled to controls: 0 for no effect and ±100 for the full control effect
#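 Secreted IL-1B measured by AlphaLISA bead assay after 16 h compound exposure of THP-1 cells; compounds (final up to 57.5 uM) added 1 h before LPS (250 ng/mL) and ATP (1.25 mM) stimulation; lower signal means less secretion.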
# DT40 TDP1 no CPT = qHTS for Inhibitors of human tyrosyl-DNA phosphodiesterase 1 (TDP1): qHTS in cells in absence of CPT. DT40 Tdp1-/- hTDP1 cells, no CPT, ATP luminescence, 48 h. Potency, µM (series often up to 46.2 µM), inactives show at the top dose activity change, negative = growth inhibition, actives largely listed as inhibitors. actives 15% (n = 420,000). AID 686978, 2013; also: potency is read from the fitted curve at half-maximal effect; % is scaled to controls: 0 for no effect and ±100 for the full control effect; nearly all actives have a fitted effect of over 55% in size
#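 A cellular qHTS used chicken DT40 cells lacking endogenous Tdp1 but carrying stably transfected human TDP1. Compounds were applied without camptothecin, and cell growth kinetics were judged by ATP-dependent luminescence after ≥48 hr.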
# HepG2 tox = qHTS for Inhibitors of TGF-b: Cytotox Counterscreen; HepG2 CAGA-GFP viability, ATP luminescence, 18 h; Potency, µM (titrated, usually from 46.1 µM), for inactives: top-dose activity change, negative = cytotoxicity, most hits filed as cytotoxic; actives 0.76% (n = 410,000); AID 588856, 2011; also: potency is read from the fitted curve at half-maximal effect
#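 CellTiter-Glo luminescence gave cytotoxicity after 18 hours at 37 degrees C. The cells were HepG2 CAGA-GFP in 1% FBS DMEM, stimulated with 500 pg/mL TGF-beta after compound addition. %Activity was normalised to no-cell wells (complete cell-killing) and DMSO (no toxicity), and curves were fitted and classified.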
# TDP1 inh = qHTS Assay for Inhibitors of Tyrosyl-DNA Phosphodiesterase (TDP1); Tyrosyl-DNA phosphodiesterase 1 (Homo sapiens), Q9NUW8; recombinant TDP1, AlphaScreen DNA substrate cleavage; Potency, µM (titrated, usually from 130 µM), for the others: top-dose activity change, negative = inhibition, most hits filed as inhibitors; actives 0.28% (n = 350,000); AID 485290, 2010; also: potency is read from the fitted curve at half-maximal effect; % is scaled to controls: 0 for no effect and ±100 for the full control effect; nearly all actives have a fitted effect of over 40% in size
# Target sequence (Q9NUW8 whole entry, looked up): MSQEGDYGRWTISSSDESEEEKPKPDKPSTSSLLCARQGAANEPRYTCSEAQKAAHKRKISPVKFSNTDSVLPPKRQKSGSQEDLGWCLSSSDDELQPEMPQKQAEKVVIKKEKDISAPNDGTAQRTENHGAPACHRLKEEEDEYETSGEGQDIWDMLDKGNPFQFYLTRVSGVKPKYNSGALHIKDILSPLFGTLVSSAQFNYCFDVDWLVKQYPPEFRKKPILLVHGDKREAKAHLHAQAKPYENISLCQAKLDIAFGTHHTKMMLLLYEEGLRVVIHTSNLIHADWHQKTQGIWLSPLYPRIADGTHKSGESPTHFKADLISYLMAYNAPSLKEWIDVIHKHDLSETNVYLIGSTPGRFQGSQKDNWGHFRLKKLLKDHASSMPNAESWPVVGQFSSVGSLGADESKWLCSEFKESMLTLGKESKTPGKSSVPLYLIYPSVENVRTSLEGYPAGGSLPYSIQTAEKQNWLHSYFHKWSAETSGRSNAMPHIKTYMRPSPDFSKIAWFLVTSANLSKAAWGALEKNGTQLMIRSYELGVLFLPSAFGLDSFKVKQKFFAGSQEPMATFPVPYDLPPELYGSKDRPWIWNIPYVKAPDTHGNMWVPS
#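 Recombinant human Tdp1 (E. coli-expressed, 1 nM final) preincubated with compounds 15 min at room temperature, then 5'-biotin/3'-phosphotyrosine-FITC DNA substrate (15 nM final) added for 5 min. AlphaScreen beads (10 ug/ml final) added 10 min; cleavage lowers signal.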
# DT40 TDP1 CPT = qHTS for Inhibitors of human tyrosyl-DNA phosphodiesterase 1 (TDP1): qHTS in cells in presence of CPT; Potency, µM (series often up to 46.2 µM), for the others: at the top dose activity change, negative = growth inhibition, usual class: inhibitors; actives 12% (n = 420,000); chicken DT40 Tdp1-/-;hTDP1 cells + 20 nM CPT, ATP luminescence, 48 h; also: potency is read from the fitted curve at half-maximal effect; % is scaled to controls: 0 for no effect and ±100 for the full control effect; nearly all actives have a fitted effect of over 55% in size
#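 Chicken DT40 Tdp1-/- cells stably complemented with human TDP1 were seeded at 400 cells/well in medium containing 20 nM camptothecin, exposed to pin-transferred compounds, and grown at 37 °C for at least 48 hr. Viability was read as ATP luminescence.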
# TGFb inhibitor = qHTS for Inhibitors of TGF-b | HepG2 CAGA-GFP TGF-b/SMAD3 reporter, GFP fluorescence, 18 h; TGF-beta stimulated, 500 pg/mL final | Potency, µM (doses to about 46.1 µM), without a hit: at the top dose activity, negative = inhibition, usual class: inhibitors | actives 1.2% (n = 410,000) | AID 588855, 2011; also: potency is read from the fitted curve at half-maximal effect; % is scaled to controls: 0 for no effect and ±100 for the full control effect; nearly all actives have a fitted effect of over 65% in size
#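 Smad-responsive CAGA-GFP expression was quantified in HEPG2 cells exposed to compounds and 500 pg/mL final TGF-beta for 18 h at 37 degrees C; unstimulated wells defined full inhibition.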
# An asterisk follows results filed as active; ? = inconclusive; . = no result shown; [ ] = dose if it differs, or a comment. A selection: hits, their analogues and other compounds. The true share with any hit is near 19%. Unless noted, calls follow the shape of the dose curve; as a rule, active = well fitted curve in the direction sought with a large enough effect; inconclusive = small, poorly fitted or top-dose-only effect, or another doubt; inactive = no such curve, though single readings can be large; an effect the other way counts as inactive or inconclusive.
SMILES,IL1B secr inh,DT40 TDP1 no CPT,HepG2 tox,TDP1 inh,DT40 TDP1 CPT,TGFb inhibitor
O=C(COC(=O)/C=C/c1cc(Br)ccc1F)Nc1ccc2[nH]c(=O)[nH]c2c1,3.4,-7.5%,-2.7%,2.7%[0.505 µM],1.0%,0.9%
COc1cccc(NC(=O)CN(C)C(=O)CC(NC(=O)c2ccccc2Cl)c2ccccc2)c1 (stereo not given),-4.4,7.2%,6.7%,1.8%,-2.0%,9.7%
CC(C)(C)C(=O)c1c(N)[nH]c(C(=O)c2ccccc2)c1-c1ccc(Br)cc1,7.0,23.1µM*,.,.,20.6µM*,.
CC1=NN(c2ccccc2)C(=O)C1N=Nc1ccc(C)cc1 (stereo not given),.,.,.,3.7%,.,.
Cc1cccc2cc(CN(Cc3ccco3)C(c3nnnn3CCc3ccccc3)C(C)C)c(=O)[nH]c12 (stereo not given),0.0,14.6µM*,23.3%,6.3%,?,10.5%
CCCCOc1ccc(C(=O)NCc2cn3cccc(C)c3n2)cc1,.,?,-17.2%,0.0%,?,1.7%
Cc1csc(N2CCCC2c2nc3cc(Cl)c(N4CCCCC4)cc3n2CCOCCO)n1 (stereo not given),?,6.1%,-26.2%,.,?,-13.7%
Cc1cc(-c2nc3ncccc3o2)ccc1NC(=O)c1ccc(Cl)cc1,.,1.7%,-94.1%,3.2%,-21.1%,0.0%
CC(=O)Nc1sc(C)c(C)c1C(=O)OCC(=O)Nc1ccccc1,-3.6,-16.6%,-29.0%,-0.8%,?,-8.1%
O=C1NC[C@@H](CCCCN2CCN(CC3CCCCC3)C(=O)C2=O)N(CC2CCCCC2)C1=O,4.2,-13.2%,.,.,4.2%,.
Cc1cc(S(=O)(=O)Nc2cc3c(cc2Cl)n(C)c(=O)c(=O)n3C)ccc1F,.,?,-9.3%,2.5%,-22.1%,0.4%
Cc1c(-n2cc(C(=O)O)c(=O)c3cc(F)c(N4CCCC4)c(F)c32)c(=O)n(-c2ccccc2)n1C,-16.3,23.1µM*,-12.7%,-2.1%,16.4µM*,-7.1%
Cc1ccc(NS(=O)(=O)c2ccc3c(c2)CCCC(=O)N3)cc1C,.,.,.,-0.2%,.,.
Cc1ccc(S(=O)(=O)N(C)CCCC(=O)N2CCCCC2)cc1,12.3,-23.0%,-9.1%,.,-8.9%,-13.0%
CN(C)c1ccc(CNc2ccc3c(c2)ncn3C)cc1,-58.6*,23.1µM*,-19.2%,12.4%,14.6µM*,0.7%
CCC[C@@H]1NC(=O)[C@@H](NC(C)=O)CSSC[C@@H](C(N)=O)NC(=O)CNC(=O)[C@H](Cc2c[nH]c3ccccc23)NC(=O)[C@H](CCCN=C(N)N)NC(=O)[C@H](Cc2ccc3ccccc3c2)NC(=O)[C@H](Cc2cnc[nH]2)NC(=O)[C@H](CCCN=C(N)N)NC1=O,.,.,.,16.7%,.,.
O=C(CN1CCN(Cc2ccccc2)CC1)Nc1ccccc1-c1ccccc1,-22.0,29.1µM*,-16.7%,-6.2%,25.9µM*,?
COCCNC(=O)c1sc2nc(-c3ccccc3)cn2c1C,9.3,-5.5%,3.1%,4.0%,-2.3%,6.4%
Cc1cccc(N2CCN(C(=S)Nc3ccc4nc(N5CCN(C)CC5)cc(C)c4c3)CC2C)c1 (stereo not given),-72.4*,20.6µM*,10µM*,4.6%,?,?
CC(=O)c1ccc(N2CCN(CC(O)COC(c3ccccc3)c3ccccc3C)CC2)cc1 (stereo not given),?,?,-20.8%,5.6%,23.1µM*,?
O=C(COc1ccccc1)NCc1ccccc1,19.7,-6.6%,11.0%,-3.6%,4.6%,0.0%
Fc1ccc2c(c1)c1n[nH]c(=S)nc1n2CCc1ccccc1,-9.6,?,5.3%,.,?,-2.0%
CCc1cc(C(=O)N2CCc3c([nH]c4ccccc34)C2c2ccc(OC)cc2F)no1 (stereo not given),?,23.1µM*,-7.6%,-2.8%,?,-17.6%
O=C(COc1ccccc1C(=O)Nc1ccccc1)Nc1cccc(Cl)c1,.,17.8µM*,.,.,17.8µM*,.
CC1(C)CC2CC(C)(CN2C(=O)COC(=O)c2ccc(O)cc2O)C1 (stereo not given),2.5,-1.1%,-0.4%,7.94µM*,2.9%,-0.9%
SMILES,IL1B secr inh,DT40 TDP1 no CPT,HepG2 tox,TDP1 inh,DT40 TDP1 CPT,TGFb inhibitor
C=CCC1C=CC(OC(=O)OCC)C(COC(=O)OCC)O1 (stereo not given),.,.,.,4.8%[21 µM],.,.
Cc1ccc(CNC(=O)c2cnc(N3CCCCC3)c3ccccc23)cc1,.,16.4µM*,0.6%,-7.7%,?,11.2µM*
COc1ccccc1-c1nc2c3ccccc3nc(=S)n2[nH]1,0.0,-29.5%,-72.2%,.,?,-37.3%
COc1ccc(-c2cnc(C(O)c3ccc(-c4ccccc4)cc3)[nH]2)cc1 (stereo not given),-5.5,?,-30.8%,.,?,?
CCC(=O)N1CCc2cc(S(=O)(=O)N(C)c3ccc(OC)cc3OC)ccc21,-4.1,?,-6.5%,.,?,5.6%
COC(=O)c1ccc(NC(=O)CSc2cn(CC(=O)N3CCCCCC3)c3ccccc23)cc1,.,18.4µM*,-12.8%,7.7%,?,?
COc1cc(Nc2ncc3c(n2)CCN(Cc2cccc(C)c2)C3)cc(OC)c1,.,3.26µM*,-48.4%,11.2%,3.66µM*,?
CC(=O)Nc1ccc2nc(SCC(=O)N3CCOCC3)sc2c1,11.2,-0.9%,-8.2%,-2.6%,6.5%,-19.2%
CCNc1cc2c(cc1O)CCC1C2CCC2(C)C(O)CCC12 (stereo not given),-101.1*,23.1µM*,-4.0%,.,7.31µM*,?
CCOc1c(Br)cc(CNCc2cccs2)cc1OC,14.8,-17.4%,24.8%,0.0%,26.4%,12.9%
CCOC(=O)c1c(C)[nH]c(C2=NNC(=Nc3ccccc3)SC2)c1C,-67.5*,9.2µM*,-33.6%,-2.7%,13µM*,10µM*
O=C(CCC1N=C2c3ccccc3N=C(SCC(=O)Nc3ccccc3F)N2C1=O)NCc1ccco1 (stereo not given),.,-11.8%,8.5%,2.5%,-2.1%,1.3%
CCOC(=O)C1=C(Cc2ccc(C)cc2)C(=O)c2ccccc2C1=O,.,.,.,7.0%,.,.
COc1ccc(NC(=O)c2ccc([N+](=O)[O-])o2)cc1,-96.4*,23.1µM*,-68.4%,2.7%,16.4µM*,11.2µM*
